Measurements reported in PubChem BioAssay (EPA / NIEHS).
The source made the active and inactive calls. Rule for the calls: active = hit-call score of the fitted dose curve at least 0.9, where 1 is the maximum; inactive = score below 0.9.

The compounds below were run on Pro-epidermal growth factor (Homo sapiens) (UniProt P01133) (assay: LTEA_HepaRG_EGF: Life Technologies and Expression Analysis (LTEA) Assay for Epidermal growth factor (EGF) using HepaRG (AID 2283489)). Conditions: mRNA level, 48 h; actives raise or lower the signal.
Experimental: LTEA_HepaRG is a cell based, multiplexed-readout assay that uses HepaRG, a human liver cell line, with measurements taken at 48 hours after chemical dosing on a 96-well plate.LTEA_HepaRG_EGF is one of 102 assay component(s) measured in the LTEA HepaRG cell culture assay. It is a marker of Cell proliferation, survival, death.Data from the assay component LTEA_HepaRG_EGF was analyzed into 1 endpoint. This assay endpoint, LTEA_HepaRG_EGF, was analyzed with bidirectional fitting relative to DMSO as the negative control and baseline of activity. Using a type of inducible reporter, measures of mRNA induction for gain or loss-of-signal activity can be used to understand regulation of transcription factor activity. To generalize the intended target to other relatable targets, this assay endpoint is annotated to the growth factor intended target family, where the subfamily is EGF-like domain.
A total of 1060 chemcials from the ToxCast library were tested in eight-point concentration-response experiments. Cell culture and cytotoxicity assays were conducted at Thermo Fisher Scientific's Custom Services facility (Madison, WI). A single lot of human HepaRG cells (Thermo Fisher Scientific, Frederick, MD) was used for the cell culture experiments. 96-well format collagen type I coated plates of human HepaRG cells were prepared using established methods. Briefly, cryopreserved HepaRG cells were thawed, plated at a density of approximately 100,000 cells/well in HepaRG Thaw, Plate, and General Purpose media (HPRG770, Thermo Fisher Scientific), and incubated for 48 hours. 0.5% DMSO was selected as vehicle control to balance the requisite need of DMSO in HepaRG cultures to maintain differentiation (for example, baseline metabolism, proportions of hepatocytes vs. cholangiocytes), while enabling further hepatic receptor pathway activation (for example, PXR and CAR) in response to chemical exposure. 48 hours after plating, the culture medium was replaced with HepaRG Serum-Free Incudtion Media. Cells were exposed to each test chemical in duplicate and maintained in CO2 incubators for another 48 hours. Chemical plates were thawed to room temperature and 200x concentrations of treatment groups were prepared. 8-point conentration-reponse curves were made with the highest exposure at 100 uM, followed by half-log dilutions, all in 0.5% DMSO. Each test plate contained variouse controls, induction positive controls (1mM phenobarbital), cytotoxicity positive controls ([…] aflatoxin B1), vehicle controls (0.5% DMSO), and total lysis controls (0.5% DMSO). Cell morphology images were taken using an Essen IncuCyte FLR automated microscope, with six 96-well plates imaged in about 24 minutes. Images were captured and exported and JPEG files. Spent culture media was transfered to black-well plates for the LDH assay, and remaining media was sorted at -80 C for later use. Cells were treated with RLT buffer and frozen until shipped for gene expression analysis. Total RNA was isolated from the cell suspension in 75 uL of Buffer RLT (Qiagen, Germantown, MD 20874) by Quintiles/Expression Analysis (Durham, NC) using a custom isolation procedure. Total RNA from each plate well was transferred to a preamplification plate. Fluidigm's 96.96 Dynamic ArrayTM (Fluidigm, Amsterdam, the Netherlands) technology was used for gene expression analyses by quantitative reverse transcription polymerase chain reaction (qRT-PCR, performed by Quintiles/Expression Analysis, Durham, NC)89. Standard TaqManTM Assays (Applied Biosystems/ThermoFisher Scientific, Foster City, CA) were used to assess the expression of 93 genes selected based on their selectivity and sensitivity to important hepatic receptors known to be modulated by environmental chemicals; importance in human hepatocyte functionality; and hepatotoxicity. […]

SMILES	outcome	AC50
CC1(C)CON(Cc2ccccc2Cl)C1=O	inactive	–
COCc1cnc(C2=NC(C)(C(C)C)C(=O)N2)c(C(=O)O)c1 (stereo not given)	inactive	–
COc1cc(OC)nc(NC(=O)NS(=O)(=O)c2ncccc2OCC(F)(F)F)n1	inactive	–
COC(=O)c1c(C(F)F)nc(C(F)(F)F)c(C2=NCCS2)c1CC(C)C	inactive	–
O=C(O)c1c(Cl)ccc2cc(Cl)cnc12	inactive	–
CCCN(CC)CC1COC2(CCC(C(C)(C)C)CC2)O1 (stereo not given)	inactive	–
CS(=O)(=O)c1ccc(C(=O)C2C(=O)CCCC2=O)c([N+](=O)[O-])c1	inactive	–
CC(C)C1(C)N=C(c2ncccc2C(=O)O)NC1=O (stereo not given)	inactive	–
Nc1cnn(-c2ccccc2)c(=O)c1Cl	inactive	–
CCCCC(O)(Cn1cncn1)c1ccc(Cl)cc1Cl (stereo not given)	inactive	–
Cc1cnc(C2=NC(C)(C(C)C)C(=O)N2)c(C(=O)O)c1 (stereo not given)	inactive	–
CC(C)Nc1nc(Cl)nc(NC(C)C)n1	inactive	–
COc1cc(Cl)c(OC)cc1Cl	inactive	–
Cc1nc(N(C)C)nc(OC(=O)N(C)C)c1C	inactive	–
CC(C)(C)C(=O)C(Oc1ccc(Cl)cc1)n1cncn1 (stereo not given)	inactive	–
COC(=O)N(C(=O)N1CO[C@@]2(C(=O)OC)Cc3cc(Cl)ccc3C2=N1)c1ccc(OC(F)(F)F)cc1	inactive	–
CCNP(=S)(OC)O/C(C)=C/C(=O)OC(C)C (stereo not given)	inactive	–
COC(=O)NC(=S)Nc1ccccc1NC(=S)NC(=O)OC	inactive	–
N#Cc1c(Cl)cccc1Cl	inactive	–
N#Cc1c[nH]cc1-c1cccc2c1OC(F)(F)O2	inactive	–

SMILES	outcome	AC50
COP(=S)(OC)SCn1nnc2ccccc2c1=O	inactive	–
CCSC(=O)N1CCCCCC1	inactive	–
CCOP(=O)(OCC)Oc1nc(Cl)c(Cl)cc1Cl	inactive	–
CCCCOCN(C(=O)CCl)c1c(CC)cccc1CC	inactive	–
CN/C(=N\[N+](=O)[O-])NCc1cnc(Cl)s1	inactive	–
CCN(CC)c1nc(C)cc(OP(=S)(OC)OC)n1	inactive	–
Nc1c(Cl)c(Cl)nc(C(=O)O)c1Cl	inactive	–
CCOc1nc(F)cc2nc(S(=O)(=O)Nc3c(Cl)cccc3Cl)nn12	inactive	–
CC(C)=CC1C(C(=O)OCc2coc(Cc3ccccc3)c2)C1(C)C (stereo not given)	inactive	–
COCC(=O)N(c1c(C)cccc1C)C(C)C(=O)OC (stereo not given)	inactive	–
CC(C)NC(=O)N1CC(=O)N(c2cc(Cl)cc(Cl)c2)C1=O	–	12.8 µM (active)
CC1(C)C(C=C(Cl)Cl)C1C(=O)OC(C#N)c1cccc(Oc2ccccc2)c1 (stereo not given)	inactive	–
CNC(=O)Oc1cccc2ccccc12	inactive	–
CCC(C)n1c(=O)[nH]c(C)c(Br)c1=O (stereo not given)	inactive	–
COP(=S)(OC)Oc1ccc([N+](=O)[O-])c(C)c1	inactive	–
Clc1cccc(C(Cl)(Cl)Cl)n1	inactive	–
CCOC(=O)C(C)OC(=O)c1cc(Oc2ccc(C(F)(F)F)cc2Cl)ccc1[N+](=O)[O-] (stereo not given)	inactive	–
O=C1C2CC=CCC2C(=O)N1SC(Cl)(Cl)Cl (stereo not given)	inactive	–
CS(=O)(=O)c1cc(C(F)(F)F)ccc1C(=O)c1cnoc1C1CC1	inactive	–
Nc1c(Cl)c(F)nc(OCC(=O)O)c1Cl	inactive	–
